Compound activity deposited in PubChem by National Center for Advancing Translational Sciences (NCATS).
RORg inh: qHTS for inhibitors of ROR gamma transcriptional activity | Nuclear receptor ROR-gamma (Mus musculus), P51450 | Drosophila S2 Gal4-RORgamma UAS-luciferase reporter, 20 h | Potency, µM (highest dose often 53.6 µM), actives largely listed as inhibitors | 310,000 tested, 5.4% active | AID 2551, 2010; also: nearly all actives have a fitted effect of over 60% in size
Target sequence (P51450 whole entry, looked up, the tested form may be a part): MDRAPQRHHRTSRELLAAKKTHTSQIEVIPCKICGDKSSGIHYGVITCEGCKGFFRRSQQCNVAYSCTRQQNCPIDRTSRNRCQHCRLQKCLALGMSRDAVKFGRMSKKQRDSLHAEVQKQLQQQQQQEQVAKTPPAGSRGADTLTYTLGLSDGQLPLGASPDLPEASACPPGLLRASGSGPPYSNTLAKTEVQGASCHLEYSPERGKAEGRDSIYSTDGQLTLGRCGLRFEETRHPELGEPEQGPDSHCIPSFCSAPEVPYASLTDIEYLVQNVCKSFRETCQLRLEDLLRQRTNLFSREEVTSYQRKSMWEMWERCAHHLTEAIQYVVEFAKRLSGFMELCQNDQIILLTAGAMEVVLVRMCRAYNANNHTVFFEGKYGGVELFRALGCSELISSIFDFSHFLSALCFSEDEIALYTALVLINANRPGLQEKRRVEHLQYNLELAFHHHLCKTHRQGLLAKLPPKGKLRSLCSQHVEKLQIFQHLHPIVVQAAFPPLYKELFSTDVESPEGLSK
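Luciferase reporter read in Schneider cells carrying Gal4-RORγ (mouse) and UAS-Photinus luciferase; cells given compound 1 h before 700 uM copper sulfate induction, then incubated 20 h at ambient temperature.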
TDP1 block: qHTS Assay for Inhibitors of Tyrosyl-DNA Phosphodiesterase (TDP1); Tyrosyl-DNA phosphodiesterase 1 (Homo sapiens), Q9NUW8; recombinant TDP1, AlphaScreen DNA substrate cleavage; Potency, µM (top dose mostly 130 µM), most hits filed as inhibitors; 350,000 tested, 0.28% active; also: nearly all actives have a fitted effect of over 40% in size
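Here, a 5' biotin and 3' phosphotyrosine-FITC DNA oligonucleotide reports Tdp1 activity: intact substrate bridges AlphaScreen beads, while cleavage leaves a 3' phosphate and drops signal. All incubations at room temperature.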
DT40 TDP1 CPT: qHTS for Inhibitors of human tyrosyl-DNA phosphodiesterase 1 (TDP1): qHTS in cells in presence of CPT | chicken DT40 Tdp1-/-;hTDP1 cells + 20 nM CPT, ATP luminescence, 48 h | Potency, µM (titrated, usually from 46.2 µM), most hits filed as inhibitors | 420,000 tested, 12% active | AID 686979, 2013; also: nearly all actives have a fitted effect of over 55% in size
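Chicken DT40 Tdp1-/- cells stably complemented with human TDP1 were seeded at 400 cells/well in medium containing 20 nM camptothecin, exposed to pin-transferred compounds, and grown at 37 °C for at least 48 hr. Viability was read as ATP luminescence.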
DT40 TDP1 no CPT: qHTS for Inhibitors of human tyrosyl-DNA phosphodiesterase 1 (TDP1): qHTS in cells in absence of CPT. DT40 Tdp1-/- hTDP1 cells, no CPT, ATP luminescence, 48 h. AID 686978, 2013. Potency, µM (series often up to 46.2 µM), most hits filed as inhibitors. 420,000 tested, 15% active; also: nearly all actives have a fitted effect of over 55% in size
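No-CPT arm: Tdp1-/-;hTDP1 DT40 cells (400/well) plus compounds, incubated ≥48 hr at 37 °C. Readout CellTiter-Glo luminescence.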
Gal4-VP16 FLuc: VP16 counterscreen qHTS for inhibitors of ROR gamma transcriptional activity | Drosophila S2 Gal4-VP16 UAS-luciferase, luminescence, 20 h | Potency, µM (doses to about 53.6 µM), most hits filed as inhibitors | 310,000 tested, 3.5% active | AID 2546, 2010;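 also: Gal4-VP16 expression switched on by copper sulfate through the metallothionein promoter; nearly all actives have a fitted effect of over 50% in size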
A number is an active result; - = inactive; ? = inconclusive; . = no result shown; [ ] = another dose, or the depositor's remark. Compounds with a hit are over-represented: about 19% of the library has one in this group of screens. Calls follow the shape of the dose curve; as a rule, active = well fitted curve in the direction sought with a large enough effect; inconclusive = small, poorly fitted or top-dose-only effect, or another doubt; inactive = no such curve, though single readings can be large; an effect the other way counts as inactive or inconclusive.

SMILES	RORg inh	TDP1 block	DT40 TDP1 CPT	DT40 TDP1 no CPT	Gal4-VP16 FLuc
CCC(=C(c1ccc(OC)cc1)c1ccc(OC)cc1)c1cn(CC(O)CN(CCO)CCO)c2ccccc12 (centres undefined)	?	-	?	21µM	-
O=C1NCCCC1C(=O)Nc1cccc(C(F)(F)F)c1 (centres undefined)	-	-	-	-	-
Cc1cc(C)nc(NC2=NCC(=O)N2c2cc(Cl)cc(Cl)c2)n1	-	-	-	-	-
COC(=O)c1cc(C(C)=O)c(C)[nH]c1=O	-	-	-	-	-
Cc1ccc(NC(=O)CSc2nnc(Cc3ccccc3)o2)c(C)c1	-	-	-	-	-
Fc1ccc(C(CCCn2nnc(-c3cccnc3)n2)c2ccc(F)cc2)cc1	-	-	16µM	21µM	?
COc1ccc(CN=C2NC(=O)CC(C(=O)Nc3ccc(Cl)cc3)S2)cc1 (centres undefined)	?	-	21µM	13µM	-
Cc1ccc(-c2cc(-c3ccc4c(c3)NC(=O)CO4)nc3c2COc2ccc(C)cc2-3)cc1	.	-	?	2.1µM	.
O=C(Nc1nc(-c2cccs2)cs1)c1ccc(Cl)cc1	?	-	26µM	15µM	?
Cc1cccc(Nc2nc3c(s2)CCCC3)c1	-	-	23.1µM	18.4µM	-
CC(C)c1ccc(C2C3=C(COC3=O)Nc3cc4c(cc32)OCO4)cc1 (centres undefined)	-	-	0.65µM	0.92µM	-
Cc1oc(-c2ccccc2F)nc1CS(=O)(=O)CC(=O)N1CCN(c2ccc(Cl)cc2)CC1	.	-	26µM	21µM	.
COC(=O)[C@H](COC(C)(C)C)NC(=O)O[C@H]1C(=O)c2ccc(OC)cc2O[C@@H]1c1ccc2c(c1)OCO2	-	-	.	.	-
Cc1ccc(-c2nc3ccccn3c2NC(=O)c2ccco2)cc1	40µM	-	-	-	-
O=C(c1cc2c(s1)CCCC2)N1CCN(c2ccccc2)CC1	-	-	?	?	-
NC(c1ccccc1)c1csc(Nc2ccc(C(F)(F)F)cn2)n1 (centres undefined)	.	.	?	13µM	.
COc1ccc(S(=O)(=O)N/N=C(/C)c2ccc(C)o2)cc1	.	.	-	-	.
COc1ccc(N(C(=O)c2cnccn2)C(C(=O)NC2CCCCC2)c2ccc(Cl)cc2)cc1 (centres undefined)	.	.	-	-	.
CC1(C)Cc2c(c(N3CCOCC3)nc3sc(C(N)=O)c(N)c23)CO1	-	-	-	?	-
CC(C)(C)c1ccc(NC(=O)c2ccsc2)cc1	-	-	?	23.1µM	7.94µM
Cc1nc2cc(NC(=O)[C@@H]3C[C@@H](Sc4ccccn4)CN3Cc3ccc(F)cc3F)ccc2s1	.	.	-[9.04 µM]	-	.
COc1cc(/C=N\NC(=O)c2sc(N)nc2C)cc(OC)c1OC	-	-	?	13µM	-
COc1ccc(/C=N/Nc2nncc3ccccc23)c(OC)c1	4.5µM	-	26µM	?	22µM
C/C(=N\NC(=O)C1CCCC1)c1ccc(Cl)c(Cl)c1	-	-	-	-	-
COc1ccccc1NC(=O)Nc1nc(CC(=O)Nc2cccc(F)c2)cs1	.	-	?	?	.
SMILES	RORg inh	TDP1 block	DT40 TDP1 CPT	DT40 TDP1 no CPT	Gal4-VP16 FLuc
NS(=O)(=O)c1ccc(NC(=O)CSc2nc3ccccc3c(=O)n2Cc2ccncc2)cc1	.	-	?	-	.
CN(c1ccccc1)S(=O)(=O)c1ccc(NC(=O)CC(=O)c2ccccc2)cc1	.	.	?	18µM	.
COc1cc(C(=O)Sc2ccc(Cl)cc2)cc(OC)c1OC	?	-	13µM	12µM	?
CC(C)c1ccc(/C=C/C(=O)NC(=S)Nc2ccc(CN3CCOCC3)cc2)cc1	2.8µM	-	9.2µM	18µM	5µM
COc1ccc(-c2noc(CN(C(C)C)S(=O)(=O)c3ccc(Br)cc3)n2)cc1	.	-	?	23µM	.
Cc1nn2c(N3CCCC3)c3c(nc2c1-c1ccccc1)CCC3	-	.	?	?	-
CCCCOc1ccc(CNn2c(C)nc3ccccc3c2=O)cc1	-	-	?	23.1µM	-
Cc1ccc(-c2nnc3c4ccccc4c(C)nn23)cc1NC(=O)CN1CCOCC1	-	-	.	.	-
CCOc1cc(C(=O)N(Cc2nc(-c3ccc(C)cc3)no2)C(C)C)cc(OCC)c1OCC	.	-	16µM	?	.
Cc1ccccc1NC(=O)c1ccc(NC(=O)N2CCSc3ncccc32)cc1	.	-	?	?	.
CC(=O)Nc1ccc(NC(=O)C2(C)Cc3c(-c4ccccc4)ccnc3O2)cc1 (centres undefined)	.	.	?	-	.
COc1cc(/C=C2/SC(=Nc3ccc(O)cc3)NC2=O)cc(OC)c1O	-	-	16.4µM	11.6µM	-
O=C(c1cc2ccccc2oc1=O)N(Cc1ccc2c(c1)OCO2)Cc1ccco1	?	-	?	9.2µM	-
Cc1ccccc1CSc1nc2c(c(=O)[nH]1)CCC2	-	-	?	-	-
Cc1ccc2oc(=O)c3cc(C(=O)N(Cc4ccccc4)C(C)C)sc3c2c1	.	-	18.4µM	20.6µM	.
NC(=S)NNc1c(F)c(F)c(F)c(F)c1F	13µM	-	?	?	?
COCC(=O)Nc1cc(OC)c(Cl)cc1OC	-	-	-	-	-
COc1cc(/C=C(\C#N)C(=O)N2CCCCC2)ccc1O	-	.	-	-	-
Cc1ccc(NC(=S)NNS(=O)(=O)c2ccc3ccccc3c2)cc1Cl	11µM	-	-	-	?
Cc1cccc(C)c1-n1c(C)cc(/C=N/NC(N)=S)c1C	0.891µM	-	7.31µM	8.2µM	0.794µM
COc1ccc(/C=C(\C#N)C(=O)NCCc2ccccc2)cc1OCc1ccccc1	?	-	?	16µM	-
COc1ccccc1NC(=O)C1CCCN(c2ncnc3onc(-c4ccc(F)cc4)c23)C1 (centres undefined)	.	-	?	16.4µM	.
CCc1ccccc1N(C(C)=O)c1nc(CCl)cs1	-	-	14.6µM	23.1µM	-
COCCCNC(=S)N/N=C/c1ccc(OC)c(Br)c1	1µM	.	?	?	11µM
CCN(c1ccc(OC)cc1)S(=O)(=O)c1ccc(-c2cc(C)no2)s1	-	-	-	15µM	-
COc1ncnc2c1ncn2CCCN1CCN(c2ccccn2)CC1	.	.	-	-	.
CCCn1c(N)c(N2CCCCC2)c(=O)n(CC(=O)Nc2ccccc2C(F)(F)F)c1=O	.	-	-	-	.
